The source of these data is paper PMC9911399, “Two distinct binding modes provide the RNA-binding protein RbFox with extraordinary sequence specificity”.

Sequences and labels used below:
B1: GGGUACA (DNA:RNA)
RNA: GGGAGACCGGAAUUCAGAUUGUCCGGGUACAUUAAAUCCCGUCGUAGCCACCA
DNA 1: CAATCTGAATTCCGGTCTCCC
DNA 2: TGGTGGCTACGACGGGATT
B2: GUUCUUU (DNA:RNA)
RNA: B1 RNA with G26U, G27U, U28C, A29U, C30U, A31U
DNA 1: CAATCTGAATTCCGGTCTCCC
DNA 2: TGGTGGCTACGACGGGATT
B3: UCUUAUA (DNA:RNA)
RNA: B1 RNA with G25U, G26C, G27U, C30U
DNA 1: CAATCTGAATTCCGGTCTCCC
DNA 2: TGGTGGCTACGACGGGATT
B4: UAGUUAU (DNA:RNA)
RNA: B1 RNA with G25U, G26A, A29U, C30A, A31U
DNA 1: CAATCTGAATTCCGGTCTCCC
DNA 2: TGGTGGCTACGACGGGATT
B5: CCUCUCC (DNA:RNA)
RNA: B1 RNA with G25C, G26C, G27U, U28C, A29U, A31C
DNA 1: CAATCTGAATTCCGGTCTCCC
DNA 2: TGGTGGCTACGACGGGATT
B6: AUAACCC (DNA:RNA)
RNA: B1 RNA with G25A, G26U, G27A, U28A, A29C, A31C
DNA 1: CAATCTGAATTCCGGTCTCCC
DNA 2: TGGTGGCTACGACGGGATT
B7: GGCGCUG (DNA:RNA)
RNA: B1 RNA with G27C, U28G, A29C, C30U, A31G
DNA 1: CAATCTGAATTCCGGTCTCCC
DNA 2: TGGTGGCTACGACGGGATT
B8: GGUGUCA (DNA:RNA)
RNA: B1 RNA with G27U, U28G, A29U
DNA 1: CAATCTGAATTCCGGTCTCCC
DNA 2: TGGTGGCTACGACGGGATT
B9: AAACCAG (DNA:RNA)
RNA: GGGAGACCGGAAUUCAGAUUGUCCAAACCAGUUAAAUCCCGUCGUAGCCACCA
DNA 1: CAATCTGAATTCCGGTCTCCC
DNA 2: TGGTGGCTACGACGGGATT
B10: AACUAGA (DNA:RNA)
RNA: B1 RNA with G25A, G26A, G27C, C30G
DNA 1: CAATCTGAATTCCGGTCTCCC
DNA 2: TGGTGGCTACGACGGGATT
B11: AUUUUUU (DNA:RNA)
RNA: B9 RNA with A26U, A27U, C28U, C29U, A30U, G31U
DNA 1: CAATCTGAATTCCGGTCTCCC
DNA 2: TGGTGGCTACGACGGGATT
B12: GGGAGUG (DNA:RNA)
RNA: B1 RNA with U28A, A29G, C30U, A31G
DNA 1: CAATCTGAATTCCGGTCTCCC
DNA 2: TGGTGGCTACGACGGGATT
B13: GGAGUGU (DNA:RNA)
RNA: B1 RNA with G27A, U28G, A29U, C30G, A31U
DNA 1: CAATCTGAATTCCGGTCTCCC
DNA 2: TGGTGGCTACGACGGGATT
B14: GGGAUUC (DNA:RNA)
RNA: B1 RNA with U28A, A29U, C30U, A31C
DNA 1: CAATCTGAATTCCGGTCTCCC
DNA 2: TGGTGGCTACGACGGGATT
B15: GGAAUUC (DNA:RNA)
RNA: B1 RNA with G27A, U28A, A29U, C30U, A31C
DNA 1: CAATCTGAATTCCGGTCTCCC
DNA 2: TGGTGGCTACGACGGGATT
B16: CGGAUUC (DNA:RNA)
RNA: B1 RNA with G25C, U28A, A29U, C30U, A31C
DNA 1: CAATCTGAATTCCGGTCTCCC
DNA 2: TGGTGGCTACGACGGGATT
B17: CGGAGUG (DNA:RNA)
RNA: B1 RNA with G25C, U28A, A29G, C30U, A31G
DNA 1: CAATCTGAATTCCGGTCTCCC
DNA 2: TGGTGGCTACGACGGGATT
B18: AGUAUUG (DNA:RNA)
RNA: B9 RNA with A26G, A27U, C28A, C29U, A30U
DNA 1: CAATCTGAATTCCGGTCTCCC
DNA 2: TGGTGGCTACGACGGGATT
B19: GCGUCGG (DNA:RNA)
RNA: B1 RNA with G26C, A29C, C30G, A31G
DNA 1: CAATCTGAATTCCGGTCTCCC
DNA 2: TGGTGGCTACGACGGGATT
B20: CGGCUAU (DNA:RNA)
RNA: B9 RNA with A25C, A26G, A27G, C29U, G31U
DNA 1: CAATCTGAATTCCGGTCTCCC
DNA 2: TGGTGGCTACGACGGGATT
B21: AAACACU (DNA:RNA)
RNA: B9 RNA with C29A, A30C, G31U
DNA 1: CAATCTGAATTCCGGTCTCCC
DNA 2: TGGTGGCTACGACGGGATT
B22: GCGCAGU (DNA:RNA)
RNA: B1 RNA with G26C, U28C, C30G, A31U
DNA 1: CAATCTGAATTCCGGTCTCCC
DNA 2: TGGTGGCTACGACGGGATT
B23: GUUGUGG (DNA:RNA)
RNA: B9 RNA with A25G, A26U, A27U, C28G, C29U, A30G
DNA 1: CAATCTGAATTCCGGTCTCCC
DNA 2: TGGTGGCTACGACGGGATT
B24: GUGAACG (DNA:RNA)
RNA: B1 RNA with G26U, U28A, A31G
DNA 1: CAATCTGAATTCCGGTCTCCC
DNA 2: TGGTGGCTACGACGGGATT
B25: CGGAACG (DNA:RNA)
RNA: B1 RNA with G25C, U28A, A31G
DNA 1: CAATCTGAATTCCGGTCTCCC
DNA 2: TGGTGGCTACGACGGGATT
B26: UGGACCG (DNA:RNA)
RNA: B1 RNA with G25U, U28A, A29C, A31G
DNA 1: CAATCTGAATTCCGGTCTCCC
DNA 2: TGGTGGCTACGACGGGATT
B27: GUUAACG (DNA:RNA)
RNA: B1 RNA with G26U, G27U, U28A, A31G
DNA 1: CAATCTGAATTCCGGTCTCCC
DNA 2: TGGTGGCTACGACGGGATT
B28: CCGAACG (DNA:RNA)
RNA: B1 RNA with G25C, G26C, U28A, A31G
DNA 1: CAATCTGAATTCCGGTCTCCC
DNA 2: TGGTGGCTACGACGGGATT
B29: GGGAACG (DNA:RNA)
RNA: B1 RNA with U28A, A31G
DNA 1: CAATCTGAATTCCGGTCTCCC
DNA 2: TGGTGGCTACGACGGGATT
B30: GGAACGU (DNA:RNA)
RNA: B9 RNA with A25G, A26G, C28A, A30G, G31U
DNA 1: CAATCTGAATTCCGGTCTCCC
DNA 2: TGGTGGCTACGACGGGATT
B31: GAGAACG (DNA:RNA)
RNA: B1 RNA with G26A, U28A, A31G
DNA 1: CAATCTGAATTCCGGTCTCCC
DNA 2: TGGTGGCTACGACGGGATT
B32: UGGAACG (DNA:RNA)
RNA: B1 RNA with G25U, U28A, A31G
DNA 1: CAATCTGAATTCCGGTCTCCC
DNA 2: TGGTGGCTACGACGGGATT

Positions count from the first letter of the chain named. Over roughly 16,000 sequences, “ka relative to ugcaugu” has its median near 0.0091; the highest 2% begin near 0.032. The sample as a whole holds a higher share of the highest values than the screen did.

The assay concerns the target T1, RBFOX1 RRM (Homo sapiens, UniProt Q9NWB1 109-208).
T1 sequence: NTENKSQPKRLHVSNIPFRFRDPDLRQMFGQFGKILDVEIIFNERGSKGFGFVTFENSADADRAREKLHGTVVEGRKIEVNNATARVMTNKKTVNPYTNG
As to the kind of experiment: EMSA; HiTS-Eq, 1 nM pool, 10 min; buffer printed only for the single-RNA assays: 10 mM Tris pH 7.5, 150 mM NaCl, 3.4 mM EDTA, 0.001% NP-40, 30 C. The following applies: tags: His6 N-terminal (pET28a); label: 5' 32P. An outline of the steps:
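These values rest on relative association constants, computed from read-count changes of each RNA species versus the control reaction and normalised to the cognate motif. Reads came from free RNA recovered by 8% native PAGE after purified RbFox RRM (wild type or mutant) at increasing concentrations was equilibrated for 10 min in 50 µL with 1 nM of a 5′-radiolabelled pool with 7 randomized nucleotides and DNA-annealed flanks.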
A general note: A gel shift assay detects complexes by their altered migration in electrophoresis.
Take B1: the binding signal is 0.0112 KA relative to UGCAUGU.

B2: the binding signal is 0.0158 KA relative to UGCAUGU.

Turning to B3, the binding signal is 0.00158 KA relative to UGCAUGU.

On to B4, for which the binding signal is 0.00794 KA relative to UGCAUGU.

On to B5, for which the binding signal was 0.00489 KA relative to UGCAUGU.

In the case of B6, the binding signal is 0.00143 KA relative to UGCAUGU.

For the molecule B7, the binding signal was 0.0174 KA relative to UGCAUGU.

For B8, the binding signal is 0.00539 KA relative to UGCAUGU.

Turning to B9, the binding signal is 0.000872 KA relative to UGCAUGU.

As to B10, the binding signal is 0.00203 KA relative to UGCAUGU.

Consider B11, for which the binding signal is 0.007 KA relative to UGCAUGU.

For the molecule B12, the binding signal was 0.0333 KA relative to UGCAUGU.

Regarding B13, the binding signal was 0.0229 KA relative to UGCAUGU.

B14: the binding signal was 0.044 KA relative to UGCAUGU.

For B15, the binding signal was 0.018 KA relative to UGCAUGU.

As to B16, the binding signal is 0.0273 KA relative to UGCAUGU.

Take B17: the binding signal was 0.0283 KA relative to UGCAUGU.

As to B18, the binding signal is 0.0121 KA relative to UGCAUGU.

Regarding B19, the binding signal was 0.0208 KA relative to UGCAUGU.

For the molecule B20, the binding signal was 0.0107 KA relative to UGCAUGU.

For B21, the binding signal was 0.00096 KA relative to UGCAUGU.

B22: the binding signal was 0.0136 KA relative to UGCAUGU.

With B23, the binding signal is 0.0184 KA relative to UGCAUGU.

Consider B24, for which the binding signal is 0.0163 KA relative to UGCAUGU.

For the molecule B25, the binding signal was 0.0344 KA relative to UGCAUGU.

With B26, the binding signal was 0.0269 KA relative to UGCAUGU.

B27: the binding signal was 0.0101 KA relative to UGCAUGU.

As for B28, the binding signal is 0.0118 KA relative to UGCAUGU.

Regarding B29, the binding signal was 0.0367 KA relative to UGCAUGU.

With B30, the binding signal is 0.0248 KA relative to UGCAUGU.

Consider B31, for which the binding signal was 0.0165 KA relative to UGCAUGU.

As for B32, the binding signal is 0.0367 KA relative to UGCAUGU.
